For 40 compounds, Potency results are on record in PubChem BioAssay (NCATS).

Records with an inconclusive call do not appear. Where a call stands in place of a potency, no number is given. Activity calls are given as the source filed them. Calls come from the whole dose curve; as a rule, active = well fitted inhibition curve with a large enough effect; inconclusive = small, poorly fitted or top-dose-only effect; inactive = no such curve, though single readings can be large or run the other way.
Potency is the fitted concentration of half-maximal effect.

Sequence of Cytochrome P450 3A4 (Homo sapiens) (P08684 whole entry, looked up): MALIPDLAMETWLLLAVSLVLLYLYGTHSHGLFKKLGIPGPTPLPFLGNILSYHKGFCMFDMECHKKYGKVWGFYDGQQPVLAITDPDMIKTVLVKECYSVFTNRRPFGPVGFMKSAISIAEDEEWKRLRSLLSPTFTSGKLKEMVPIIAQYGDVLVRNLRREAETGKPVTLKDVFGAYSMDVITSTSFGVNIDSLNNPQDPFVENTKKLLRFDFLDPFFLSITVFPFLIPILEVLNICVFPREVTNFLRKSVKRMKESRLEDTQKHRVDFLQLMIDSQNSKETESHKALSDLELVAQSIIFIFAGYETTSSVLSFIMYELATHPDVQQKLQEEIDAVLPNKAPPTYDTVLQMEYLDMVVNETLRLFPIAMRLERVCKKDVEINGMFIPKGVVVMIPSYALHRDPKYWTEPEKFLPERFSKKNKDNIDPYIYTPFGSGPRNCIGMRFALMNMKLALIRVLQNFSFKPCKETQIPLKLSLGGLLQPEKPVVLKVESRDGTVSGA

This experiment concerns the target Cytochrome P450 3A4 (Homo sapiens) (UniProt P08684). Briefly: qHTS Assay for Inhibitors and Substrates of Cytochrome P450 3A4 (AID 884). Note: nearly all actives have a fitted effect of over 50% in size. Particulars: recombinant CYP3A4, Luciferin-PPXE luminescence; series mostly up to 57.1 µM. How it is done:
NIH Molecular Libraries Screening Centers Network [MLSCN]
NIH Chemical Genomics Center [NCGC]
The P450 gene superfamily is involved in the metabolism and clearance of xenobiotics. This assay used human CYP3A4 to measure the dealkylation of luciferin-6' phenylpiperazinylyl (Luciferin-PPXE; […]) to luciferin. The luciferin is then measured by luminescence after the addition of a luciferase detection reagent. Luciferin-PPXE concentration in the assay was equal to its KM for CYP3A4. Inhibitors and some substrates limit the production of luciferin, and decrease measured luminescence.
NCGC Assay Protocol Summary:
Two uL of enzyme and substrate mix (final concentrations: 20nM CYP3A4, 25uM Luciferin-PPXE, 200mM KPO4) were dispensed into a white, solid bottom 1536-well microtiter plate. 23nL of compound was transferred by a pin tool. The plate was incubated at RT for 10 min. Two uL of an NADPH regeneration solution (Promega supplied reagent) was dispensed and the reaction was allowed to continue for 60 min at RT. Then the reaction was stopped by reconstituted luciferin detection buffer. After another 20 min of incubation the plate was read on the ViewLux (Perkin Elmer) at 60 sec exposure and 2x2 binning. This protocol was carried out with Promega-Glo reagents and further information can be found at http://www.promega.com/tbs/tb325/tb325.pdf. Data were normalized to the to AC100 inhibition (57 uM ketoconazole).
Keywords: P450, CYP3A4, Luciferase, MLSMR, MLSCN, NIH Roadmap, qHTS, NCGC
(In qHTS, concentration-response curves come from the screen itself.)
Regarding `CN(C)c1ccc(N=NS(=O)(=O)O)cc1`, the Potency entry was “inactive”.
In the case of `COc1ccccc1N1CCN(CCCCNS(=O)(=O)c2cccc3c(N(C)C)cccc23)CC1`, the Potency was 2510 nM (active).
For the compound `N#C/C(=C\c1c[nH]c2ccccc12)C(=O)c1ccc(O)c(O)c1`, the Potency is 7940 nM (active).
For the compound `COc1cccc(OC)c1OCCNCC1COc2ccccc2O1` (stereo not given), the Potency was 3160 nM (active).
For the compound `O=C(Nc1ccncc1)c1cc([N+](=O)[O-])ccc1Cl`, the Potency is 1260 nM (active).
On to `NCCO`, for which the Potency result was “inactive”.
As for `Nc1ccc(O)c([N+](=O)[O-])c1`, the Potency entry is “inactive”.
For the compound `COc1cc(CNC(=O)CCCC/C=C/C(C)C)ccc1O`, the Potency is 2510 nM (active).
Under `Cn1cc(C2=C(c3ccc(Cl)cc3Cl)C(=O)NC2=O)c2ccccc21` stands 2000 nM (active); under `O=C(O)c1cc(=O)c2c(Cl)cc(Cl)cc2[nH]1`, “inactive”; under `Oc1c(Br)cc(Br)c2cccnc12`, “inactive”.
As for `N=C(N)SCCc1ccc(CCSC(=N)N)cc1`, the Potency entry is “inactive”.
Under `NCCCCC(=O)O` stands “inactive”; under `c1cnc2c(c1)ccc1cccnc12`, “inactive”; under `COc1cc(/C=C/C(=O)CC(=O)/C=C/c2ccc(O)c(OC)c2)ccc1O`, 12600 nM (active).
Turning to `NCCSSCCN`, the Potency entry was “inactive”.
As for `NC(N)=NC(=O)c1nc(Cl)c(N2CCCCCC2)nc1N`, the Potency result was “inactive”.
As for `Oc1cc2c(cc1O)CN(C(=S)NCCc1ccc(Cl)cc1)CCC2`, the Potency is 3160 nM (active).
With `c1ccc2sc(SSc3nc4ccccc4s3)nc2c1`, the Potency entry is “inactive”.
As to `Cc1c(Nc2ncccc2C(=O)O)cccc1C(F)(F)F`, the Potency entry was “inactive”.
On to `CN(C)c1nc2c(Br)c(Br)c(Br)c(Br)c2[nH]1`, for which the Potency was 20000 nM (active).
With `Brc1c(Br)c(Br)c2n[nH]nc2c1Br`, the Potency was 2510 nM (active).
Under `N#C/C(=C\c1ccc(O)c(O)c1)C(=O)NCCCc1ccccc1` stands 2510 nM (active); under `CC(C)NCC(O)COc1cccc2ccccc12` (stereo not given), “inactive”; under `O=C(O)c1ccccc1Nc1cccc(C(F)(F)F)c1`, “inactive”.
For the compound `CN(C)CCC(c1ccc(Cl)cc1)c1ccccn1` (stereo not given), the Potency entry is “inactive”.
The entry for `O=C(O)c1cc(O)c(O)c(O)c1` is “inactive”; for `O=C(O)[C@@H]1C[C@@H](C(=O)O)N1` it is “inactive”.
Turning to `CC(C(=O)O)c1ccc(C(=O)c2cccs2)cc1` (stereo not given), the Potency entry was “inactive”.
As to `Nc1nc(Cl)nc2c1ncn2[C@@H]1O[C@H](CO)[C@@H](O)[C@H]1O`, the Potency entry is “inactive”.
In the case of `COC(=O)c1c(C)[nH]c(C)c1C(=O)c1ccccc1Cc1ccccc1`, the Potency is 501 nM (active).
Under `CC(C(=O)O)c1ccc2c(c1)[nH]c1ccc(Cl)cc12` (stereo not given) stands “inactive”; under `Cc1ccc(C(=O)c2ccc(CC(=O)O)n2C)cc1`, “inactive”; under `N.N.O=C(O)C1(C(=O)O)CCC1.[Pt]`, “inactive”.
`O=c1[nH]c2ccccc2n1CCCN1CCN(C(c2ccccc2)c2ccccc2)CC1`: the Potency entry is “inactive”.
The entry for `N=C1N=C(N)c2cc3ccccc3cc21` is “inactive”; for `O=C(O)CC[C@@H](C(=O)O)N1C(=O)c2ccccc2C1=O` it is “inactive”; for `N=C(N)N` it is “inactive”.
The entry for `O=C(O)/C=C\C(=O)O` is “inactive”.
On to `Fc1ccc(C(OCCCc2cnc[nH]2)c2ccc(F)cc2)cc1`, for which the Potency was 794 nM (active).
